About 79,000 compounds went through this panel and 15% of them were active in at least one assay; those are over-represented in the sample as a whole. The source made the active and inactive calls. Cut-off read from the data, not from the text of the source: active = growth inhibition above about 70%; inactive = the rest.
Test: NCI Yeast Anticancer Drug Screen. Data for the CLN2oe strain (AID 163);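 note: 0% = growth of vehicle-only control cultures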
Conditions: S. cerevisiae CLN2oe strain, active compounds read high
Method: Growth inhibition of yeast strains with defined genetic alterations is measured as a screen for potential anti-cancer activity. Selected strains with alterations in DNA damage repair or cell cycle control were exposed to compounds and growth inhibition was measured relative to vehicle treated controls. The strain used in this assay is CLN2oe

| SMILES | growth inhibition (at 1.2 µM) | growth inhibition (at 3.7 µM) | growth inhibition (at 11.0 µM) | growth inhibition (at 33.0 µM) | growth inhibition (at 100.0 µM) |
| --- | --- | --- | --- | --- | --- |
| CCN(CC)C(=S)N/N=C(/C)c1cccc(/C(C)=N\NC(=S)N(CC)CC)n1 | 17% (inactive) | 16% (inactive) | 31% (inactive) | 48% (inactive) | 91% (active) |
| Cc1[nH]c2ccccc2c1C(c1ccc(N)cc1)c1c(C)[nH]c2ccccc12 | -1% (inactive) | -3% (inactive) | -6% (inactive) | 0% (inactive) | 25% (inactive) |
| CC1(C)C(=O)OC(n2cc(F)c(=O)[nH]c2=O)C1=O (stereo not given) | 12% (inactive) | 13% (inactive) | -1% (inactive) | 30% (inactive) | -1% (inactive) |
| COc1cc2ccc(/C=C\[N+](=O)[O-])cc2cc1OC | 12% (inactive) | 0% (inactive) | -4% (inactive) | 91% (active) | 95% (active) |
| CCCCc1cc(O)ccc1O | -3% (inactive) | 1% (inactive) | 3% (inactive) | 11% (inactive) | 21% (inactive) |
| O=c1c2ccccc2ncn1COCc1ccccc1 | -26% (inactive) | -15% (inactive) | -12% (inactive) | -20% (inactive) | -9% (inactive) |
| CC(C)C1=CC2=C[C@H](O)[C@H]3C(C)(C)CCC[C@]3(C)C2=C(O)C1=O | -4% (inactive) | 4% (inactive) | 76% (active) | 99% (active) | 95% (active) |
| CC(C)(C)c1nc2c(o1)C(=O)c1ccccc1C2=O | -3% (inactive) | -8% (inactive) | 6% (inactive) | 65% (inactive) | 96% (active) |

From PubChem BioAssay (NCI)
